Assay results reported in ChEMBL document CHEMBL4513216, “Probing the Open Global Health Chemical Diversity Library for Multistage-Active Starting Points for Next-Generation Antimalarials” (ACS Infect Dis, 2020).
About 2,700 (4%) of roughly 68,000 compounds showed an effect of 50% or more. Shown is part of a subset that was picked to be rich in strong results.

tested on: Plasmodium berghei; experiment: Screen against P. berghei liver stage (PbLuc), transformed with Luciferase, at 2uM; assay type: functional, HepG2; details: tested at 2 uM

Going from `Cc1nnn2c1COC(CNC(=O)c1cccn1C)C2` (configuration not stated) to `Cn1cnnc1CNC(=O)C1CCCN(Cc2ccccc2)C1` (configuration not stated), the INHIBITION falls from 42.4% to 6.33%.

Going from `Cc1cc(Br)c(O)c(-c2nc(N3CCCCC3)sc2C)c1` to `Cc1ccc(C(=O)N2Cc3c(CN4CCCCC4)nn(C)c3C2)cc1C`, the INHIBITION falls from 14.95% to -15.95%.

First: CN(Cc1cnn(C)c1)S(=O)(=O)N1CCCCCC1
Second: CCn1cnnc1CNC(=O)N1CCCCCC1
The INHIBITION of the first is higher: 47.68% for the first, -8.32% for the second.

Compared with `Cc1noc(C(C)N2CCN(CC(=O)N3CCCC3)CC2)n1` (configuration not stated), `CCc1noc(C(C)N2CCC(C(=O)Nc3cnn(CC)c3)CC2)n1` (configuration not stated) is lower in INHIBITION: -14.01% for the first, -56.72% for the second.

Going from `C1CCC(c2nnc3sc(C4CCOC4)nn23)C1` (configuration not stated) to `C1CCC(c2nnc3sc(C4CCCO4)nn23)C1` (configuration not stated), the INHIBITION falls from 4.12% to -11.31%.

Compared with `C1CCC(c2nn3c(C4CCCO4)nnc3s2)C1` (configuration not stated), `CCn1cnnc1CNC(=O)N1CCC(CN2CCCCCC2)CC1` is lower in INHIBITION: 79.8% for the first, 27.47% for the second.

Going from `Cc1cc(C2CCCN(S(=O)(=O)c3cn[nH]c3)C2)ccn1` (configuration not stated) to `O=C(NC1CCC1)[C@H]1C[C@H]2CN(S(=O)(=O)c3ccccc3)C[C@@H]1O2`, the INHIBITION falls from 49.07% to 24.34%.

Compared with `CN(CCNC(=O)c1cnc(-c2ccccc2)nc1)S(C)(=O)=O`, `CS(=O)(=O)NCCNC(=O)c1cnc(-c2ccccc2)nc1` is higher in INHIBITION: -50.8% for the first, 73.01% for the second.

First: CC(=O)NCCNC(=O)c1cnc(-c2ccccc2)nc1
Second: CCS(=O)(=O)NCCNC(=O)c1cnc(-c2ccccc2)nc1
The INHIBITION of the first is higher: 19.47% for the first, -22.82% for the second.

Going from `CCN(CC)CCNC(=O)c1cnc(-c2ccccc2)nc1` to `CC(C)N(C)CCCNC(=O)c1cnc(-c2ccccc2)nc1`, the INHIBITION rises from -16.21% to 67.83%.

First: O=C(NCCCN1CCOCC1)c1ccnc(OCc2ccccc2)c1
Second: CN(C)CCCNC(=O)c1ccnc(OCc2ccccc2)c1
The INHIBITION of the first is lower: -47.27% for the first, 52.85% for the second.

Compared with `COC(=O)CCNC(=O)c1ccc(OCc2ccccc2)nc1`, `CCOc1cc(CN(C)Cc2ccccc2)ccc1OC(F)F` is higher in INHIBITION: -45.68% for the first, -5.59% for the second.

Compared with `COCCN(Cc1cccnc1)S(=O)(=O)c1cc(C)ccc1F`, `CO[C@@H]1CCN(C(=O)Cc2ccc(F)cc2)[C@@H]1Cc1cccnc1` is lower in INHIBITION: 37.79% for the first, -16.75% for the second.

First: Cn1cc(NS(=O)(=O)c2ccc(C(F)(F)F)cc2)ccc1=O
Second: Cn1ccc2c(ccn2CC(=O)Nc2ccc(Br)cc2)c1=O
The INHIBITION of the first is higher: 21.83% for the first, 0.5% for the second.

First: Cc1nc(CC(C)C)cc(C(=O)N2C[C@@H](CN(C)C)[C@@H](CO)C2)n1
Second: COc1ccc(Cl)cc1C(=O)N1C[C@H](C(C)C)[C@@H](N)C1
The INHIBITION of the first is lower: 3.46% for the first, 5.88% for the second.

First: CCN(Cc1ccc2c(c1)OCO2)C(=O)c1ccc(C)[nH]c1=O
Second: O=C(NCC(F)(F)F)c1ccc(-c2ccco2)[nH]c1=O
The INHIBITION of the first is higher: 0.26% for the first, -5.09% for the second.

Going from `NC(=O)NC(=O)CCSCc1coc(-c2cccc(Cl)c2)n1` to `Cc1cc2ccccc2n1CCC(=O)NCCS(C)(=O)=O`, the INHIBITION falls from 16.25% to -67.22%.

Compared with `O=C(Nc1cnc2n1CCCC2)C1CCCN1C1CCNCC1` (configuration not stated), `COc1ncccc1CN1CC[C@@]2(O)CCN(C(=O)C3CCC3)C[C@H]2C1` is higher in INHIBITION: -26.04% for the first, 27.85% for the second.

Compared with `CCn1cnnc1CNC(=O)N1CCN(c2nccs2)CC1`, `CCn1cnnc1CNC(=O)N1CCN(c2cccs2)CC1` is higher in INHIBITION: 17.31% for the first, 54.85% for the second.

Going from `CCn1cnnc1CNC(=O)N1CCC(C)CC1` to `CCn1cnnc1CNC(=O)N1CCC(O)CC1`, the INHIBITION falls from 56.4% to -0.05%.

First: CCN(CC)C1CCN(C(=O)NCc2nncn2CC)CC1
Second: CCN(CCC1CCN(C(=O)NCc2nncn2CC)CC1)CC1CC1
The INHIBITION of the first is lower: 55.52% for the first, 56.4% for the second.

Compared with `CCn1cnnc1CNC(=O)N1CCC(C(=O)NC)CC1`, `CCn1cnnc1CNC(=O)N1CCCC1` is higher in INHIBITION: -29.11% for the first, 33.82% for the second.

First: CCn1cnnc1CNC(=O)N1CCN(c2ccccc2O)CC1
Second: CCn1cnnc1CNC(=O)N1CCOCC1
The INHIBITION of the first is lower: -3.06% for the first, 27.31% for the second.

Compared with `O=C(C1CCOCC1)N1CCc2ncnc(-c3ccc(F)cc3)c2CC1`, `Cc1nc2c(c(N3CC=CC3)n1)CCN(c1ncccc1C(N)=O)CC2` is lower in INHIBITION: -7.01% for the first, -11.31% for the second.

Going from `c1cncc(CNc2ccccc2-c2nn[nH]n2)c1` to `CN1C[C@@H](NC(=O)c2ccccc2)C[C@H]1c1nc(-c2cnccn2)no1`, the INHIBITION falls from 27% to 23.26%.

Compared with `O=C(c1cscn1)N1CCCC2(CCN2Cc2cccc(F)c2)C1` (configuration not stated), `OC1(Cn2ccc3ncccc32)CCN(Cc2cc(F)cc(F)c2)CC1` is lower in INHIBITION: 37.33% for the first, 31.56% for the second.

First: CC(C)N(C)Cc1cc(=O)n2c(n1)CN(C(=O)c1cnccn1)CCC2
Second: Cn1ccnc1CN1CCCN(C(=O)c2ccc3[nH]nnc3c2)CC1
The INHIBITION of the first is higher: -14.64% for the first, -56.99% for the second.

Going from `Cc1ccc(NC(=O)Cn2ccc3c(=O)n(C)ccc32)cc1F` to `COc1ccc(NC(=O)Cn2ccc3c(=O)n(C)ccc32)cc1OC`, the INHIBITION rises from 41.86% to 52.61%.

First: CCn1ccc2ccnc(CC3CN(C(=O)Cn4ccnc4C)C3)c21
Second: Cc1cccc(N2CCN(CCC(=O)NCc3cnc(C)cn3)CC2)c1
The INHIBITION of the first is higher: 2.78% for the first, -39.01% for the second.

Going from `Cc1cccc(N2CCN(CCC(=O)NCc3nnc[nH]3)CC2)c1` to `CCc1nnc(CNC(=O)CCN2CCN(c3cccc(C)c3)CC2)s1`, the INHIBITION falls from 71.67% to -27.19%.

Compared with `CC1(c2ncc(CN3CCN(c4ncccn4)CC3)cn2)CCCCO1` (configuration not stated), `c1cnc(N2CCC3(CCN(Cc4cccnc4)CC3)CC2)nc1` is higher in INHIBITION: -30.88% for the first, 45.82% for the second.

Compared with `COc1ccc(-n2nc(C3CC3)nc2CCn2cnnn2)cc1`, `COCC1c2c(cnn2CC2CC2)CCN1Cc1ccc(OC)cc1` (configuration not stated) is lower in INHIBITION: -4.15% for the first, -4.92% for the second.

Going from `Cc1cccc(CNC(Cc2ccsc2)c2nc(C)c(C)s2)n1` (configuration not stated) to `CCc1ccc(CN(C)c2cc(COC)nc3ccnn23)cc1`, the INHIBITION rises from 8.75% to 14.96%.

First: CC[C@@H]1N(CC2CC2)CCC[C@]12CCC(=O)N2
Second: CC[C@@H]1N(CC2CCOCC2)CCC[C@]12CCC(=O)N2
The INHIBITION of the first is lower: 10.49% for the first, 20.88% for the second.

Compared with `CC[C@H]1N(CC2CCOCC2)CCC[C@]12CCC(=O)N2`, `Cc1ccc(CN2C(=O)CCC23CCC(NC2CCOC2)CC3)cc1` (configuration not stated) is lower in INHIBITION: 65.91% for the first, 29.85% for the second.

Compared with `CN(CC1COCCO1)c1ncnc2cc(F)ccc12` (configuration not stated), `Cc1cc(C)c2c(N(C)CC3COCCO3)ncnc2n1` (configuration not stated) is higher in INHIBITION: 22.62% for the first, 55.7% for the second.

Compared with `Cc1cc(C)c2c(N(C)CC3CCOC3)ncnc2n1` (configuration not stated), `Cc1nc(COC[C@@H]2CC[C@H]3[C@H](CCN3c3ncccn3)O2)cs1` is lower in INHIBITION: 27.73% for the first, -8.23% for the second.

Compared with `Cn1c(Cn2cccn2)nnc1C1CCN(Cc2ccccc2Cl)CC1`, `CCn1cc(CN2CCC(O)(Cn3ccc4ncccc43)CC2)cn1` is higher in INHIBITION: 15.75% for the first, 22.39% for the second.

Going from `N[C@H]1c2ccccc2C[C@@H]1NC(=O)C1CCN(Cc2ccco2)CC1` to `COc1ccc(C(=O)C2CCCN(CCc3ccccc3)C2)c(OC)c1` (configuration not stated), the INHIBITION falls from 22.88% to -18.81%.

Going from `CN(C)C(=O)CO[C@H]1CN(Cc2ccc(F)cc2)[C@@H]2CCCO[C@H]12` to `CN(C)C(=O)CO[C@@H]1CN(Cc2ccccc2)[C@@H]2CCCO[C@@H]21`, the INHIBITION rises from -84.27% to 52.66%.

First: CN(C)C(=O)CO[C@H]1CN(Cc2ccccc2)[C@@H]2CCCO[C@H]12
Second: O=C1CCC2(CCC(NC3CCOC3)CC2)N1Cc1ccccc1 (configuration not stated)
The INHIBITION of the first is higher: 45.56% for the first, 35.34% for the second.

Going from `CCNC(=O)NC1CN(Cc2ccncc2Cl)C[C@@H]1OC` (some centres not stated) to `COCC(=O)N1CC[C@]2(O)CCN(Cc3cccnc3OC)C[C@@H]2C1`, the INHIBITION rises from -0.98% to 56.49%.

First: CCOc1cc(CN(C)CCC(=O)OC)ccc1OC(F)F
Second: CCOc1cc(CN(C)CC(=O)O)ccc1OC(F)F
The INHIBITION of the first is lower: 14.96% for the first, 78.96% for the second.

Compared with `CCN(Cc1nonc1C)C(=O)c1cc(C(F)(F)F)nn1C`, `Cc1cccc(C)c1OCCNC(=O)NC(C)c1nncn1C` (configuration not stated) is higher in INHIBITION: -12.5% for the first, 64.53% for the second.

Going from `Cc1cnc(N2CC3(CCN(Cc4cccnc4)C3)C2)nc1` to `c1cnc(N2CC3(CCN(Cc4cccnc4)C3)C2)nc1`, the INHIBITION rises from 9.53% to 52.91%.

Going from `COCC(=O)N1CC[C@]2(O)CCN(Cc3ccsc3)C[C@@H]2C1` to `COCC(=O)N1CCC2(CCN(Cc3cccnc3)C2)CC1`, the INHIBITION rises from 19.49% to 51.81%.

Compared with `COCC(=O)N1CCC2(CCN(Cc3ccc(C)cc3)CC2)CC1`, `COCC(=O)N1CCC2(CC1)C(=O)N(Cc1cccnc1)CCN2C` is higher in INHIBITION: -4.2% for the first, 33.3% for the second.

Compared with `O=C(C1CCCO1)N1CCC2(CC1)COCCN(Cc1cccnc1)C2` (configuration not stated), `O=C([C@@H]1CCCO1)N1CCOCC2(CCN(Cc3cccnc3)C2)C1` (some centres not stated) is lower in INHIBITION: 55.49% for the first, -31.3% for the second.

Compared with `O=C(C1CCCO1)N1CCC2(CC1)COCCN(Cc1ccncc1)C2` (configuration not stated), `O=C1CCC2(CCC(NC3CCOC3)CC2)N1Cc1ccncc1` (configuration not stated) is higher in INHIBITION: -66.98% for the first, 56.76% for the second.

First: Cc1cnn(CC2CCCN2C(=O)c2ccc(-n3cccn3)nc2)c1 (configuration not stated)
Second: Cc1cnn(CC2CN(Cc3nccn3CC(F)(F)F)CCO2)c1 (configuration not stated)
The INHIBITION of the first is lower: -26.85% for the first, 36.64% for the second.

First: COc1ccc(CNC(=O)CCc2nnc3ccccn3c2=O)cc1
Second: Cc1ccc(OCCCNC(=O)NC(C)c2nncn2C)cc1 (configuration not stated)
The INHIBITION of the first is higher: 8.41% for the first, -10.5% for the second.

Going from `OC1(Cn2ccc3ncccc32)CCN(Cc2cccnc2)CC1` to `O=C(CCOc1ccccc1)N1CCCC(n2cncn2)C1` (configuration not stated), the INHIBITION falls from 53.24% to 33.5%.

First: CCS(=O)(=O)CCCOc1nc(-c2ccccc2Cl)no1
Second: Cc1cccc(OCCCNC(=O)NC(C)c2nncn2C)c1 (configuration not stated)
The INHIBITION of the first is higher: -5.27% for the first, -7.01% for the second.

With `CN(Cc1cnn(C)c1)C(=O)C1COc2ccccc2C1` (configuration not stated) the INHIBITION was -11.77%.
